Experimental data: PubChem BioAssay
Active and inactive are the calls of the source. Rule as the data show it, unless noted: active = inhibition above about 80%; inactive = the rest.

Key:
[1] = LFS_MB_P medulloblastoma growth inhibition, cell-based, chromothripsis tumors, cisplatin or BGB combos (AID 1671449); conditions: LFS_MB_P medulloblastoma cells;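 also: cells exposed for 96 hours; 0% = vehicle DMSO and 100% = killing by high DMSO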
[2] = HDN33 neuroblastoma growth inhibition, cell-based, chromothripsis tumors, cisplatin or BGB combos (AID 1671450); conditions: HDN33 neuroblastoma cells, stronger effect = higher value;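 also: cells exposed to compound for four days; 0% = vehicle DMSO and 100% = cell killing by high DMSO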
[3] = ICB984 medulloblastoma cell growth inhibition, synergistic combos for chromothripsis tumors, cisplatin or BGB combos (AID 1671451; call rule not given here;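 also: cells exposed for 96 hours before readout; 0% = vehicle DMSO and 100% = killing by high DMSO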); conditions: ICB984 medulloblastoma cells, drug combinations, stronger effect = higher value
[4] = LFS_MB_1R medulloblastoma cell growth inhibition, synergistic combos for chromothripsis tumors, cisplatin or BGB combos (AID 1671452); conditions: LFS_MB_1R medulloblastoma cells, stronger effect = higher value;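 also: cells exposed for 96 hours before readout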
[5] = HTB85 osteosarcoma cell growth inhibition, synergistic combos for chromothripsis tumors, BGB or cisplatin IC20 combos (AID 1671453); conditions: HTB85 osteosarcoma cells, drug combinations, stronger effect = higher value;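 also: cells exposed for 96 hours before readout; 0% = vehicle DMSO and 100% = high DMSO killing control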
[6] = CRL2098 osteosarcoma cell growth inhibition, synergistic combos for chromothripsis tumors, BGB or cisplatin IC20 combos (AID 1671454); conditions: CRL2098 osteosarcoma cells, drug combinations, stronger effect = higher value;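 also: cells exposed for 96 h before readout; 0% = vehicle DMSO and 100% = killing by high DMSO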
[7] = HD-MB03 medulloblastoma cell growth inhibition, synergistic combos for chromothripsis tumors, BGB or cisplatin IC20 combos (AID 1671455; in the data active = inhibition above about 83%;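 also: 0% = vehicle DMSO and 100% = high DMSO as cytotoxic control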); conditions: HD-MB03 medulloblastoma cells, stronger effect = higher value
[8] = UWB1.289 ovarian carcinoma cell growth inhibition, synergistic combos for chromothripsis tumors, BGB or cisplatin combos (AID 1671456); conditions: UWB1.289 ovarian carcinoma cells, stronger effect = higher value;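 also: cells exposed to compound for four days; 0% = vehicle DMSO and 100% = killing by high DMSO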
[9] = LFS_MB_2R medulloblastoma cell growth inhibition, synergistic combos for chromothripsis tumors, cisplatin combos (AID 1671457); conditions: LFS_MB_2R medulloblastoma cells, stronger effect = higher value;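 also: cells exposed to compound for four days before readout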
[10] = MDA-MB-436 breast carcinoma cell growth inhibition, synergistic combos for chromothripsis tumors, BGB or cisplatin combos (AID 1671458; call rule not given here;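 also: cells exposed for 96 hours; 0% = vehicle DMSO and 100% = killing by high DMSO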); conditions: MDA-MB-436 breast carcinoma growth inhibition, drug combinations, stronger effect = higher value
[11] = UWB1.289_BRCA1 ovarian cancer growth, cell-based, BGB or cisplatin combinations (AID 1671459); conditions: UWB1.289 BRCA1 ovarian carcinoma, drug combinations, stronger effect = higher value
[12] = human astrocyte viability loss, single and combined drugs, cytotoxicity control for chromothriptic childhood tumor combination screen, cell-based, BGB or cisplatin IC20 combos (AID 1671460); conditions: Human astrocytes, drug combinations, stronger effect = higher value;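 also: cells exposed to compounds for 96 hours before viability readout; 0% = vehicle and 100% = killing control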
[13] = growth inhibition of BT084 medulloblastoma cells, cell-based, ICGC_MB145, cisplatin and BGB IC40 combos (AID 1671461); conditions: drug combinations, stronger effect = higher value;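 also: cells exposed to drugs for 96 hours; 0% = vehicle DMSO and 100% = high DMSO full killing control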
[14] = growth inhibition of RCMB18 medulloblastoma cells, cell-based, cisplatin and BGB IC40 combos (AID 1671462); conditions: stronger effect = higher value;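 also: cells exposed to compound for four days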
[15] = growth inhibition of CRL1545 osteosarcoma cells, cell-based, cisplatin and BGB IC20 combos (AID 1671464); conditions: stronger effect = higher value;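 also: cells exposed to compound for 96 hours before readout; 0% = vehicle DMSO and 100% = high DMSO killing control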
[16] = at 0.5 µM, stronger effect = higher value
[17] = measured here: combination with BGB IC20, at 0.005 µM
[18] = measured here: combination with BGB IC40, at 0.005 µM
[19] = measured here: combination with BGB IC40, at 0.05 µM
[20] = measured here: combination with cisplatin, at 0.5 µM, stronger effect = higher value
[21] = measured here: combination with cisplatin, at 5 µM, stronger effect = higher value
[22] = measured here: with BGB IC20 combination, at 0.5 µM
[23] = measured here: with cisplatin IC20 combination, at 0.5 µM
[24] = measured here: 5 uM single agent, at 5 µM
[25] = measured here: combination with cisplatin, at 0.5 µM
[26] = measured here: combination with cisplatin, at 5 µM
[27] = measured here: with BGB IC20, at 0.5 µM
[28] = measured here: with BGB IC20, at 5 µM
[29] = measured here: with cisplatin IC20, at 0.5 µM
[30] = measured here: with cisplatin IC20, at 5 µM
[31] = measured here: combination with BGB at IC20, at 0.5 µM
[32] = measured here: combination with cisplatin at IC20, at 0.5 µM
[33] = measured here: combo with BGB at IC20, at 0.5 µM
[34] = measured here: combo with cisplatin at IC20, at 0.5 µM
[35] = measured here: inhibition with BGB combination, at 0.05 µM
[36] = measured here: inhibition with cisplatin combination, at 0.05 µM
[37] = measured here: BGB combination, at 0.5 µM
[38] = measured here: BGB combination, at 5 µM
[39] = measured here: cisplatin combination, at 0.5 µM
[40] = measured here: cisplatin combination, at 5 µM
[41] = BGB combination, concentration series, at 5 µM
[42] = cisplatin combination, concentration series, at 5 µM
[43] = measured here: combo with BGB IC20, at 0.5 µM
[44] = measured here: combo with cisplatin IC20, at 0.5 µM
[45] = cisplatin combination, at 0.5 µM
[46] = measured here: BGB IC40 combination 0.05 uM, at 0.05 µM
[47] = measured here: BGB IC40 combination, at 0.05 µM

SMILES: Cc1cc(C)cc(C(=O)NOCCCCCC(=O)NO)c1
- inhibition [1, 16]: -18.6% (inactive)
- inhibition [1, 17]: -25.1%
- inhibition [1, 18]: -71.8%
- inhibition [1, 19]: -38.3%
- inhibition [1, 20]: 23.3%
- inhibition [1, 21]: 101%
- inhibition ([2]; BGB combo, at 5 µM): 98%
- inhibition ([2]; at 0.5 µM): 16.4% (inactive)
- inhibition ([2]; cisplatin combo, at 5 µM): 99.6%
- inhibition [2, 22]: 11.9%
- inhibition [2, 23]: 14.2%
- inhibition ([2]; single agent, at 5 µM): 99.6%
- inhibition ([3]; BGB IC20 combo, at 0.005 µM): 3.29%
- inhibition ([3]; BGB IC40 combo, at 0.005 µM): -11.3%
- inhibition ([3]; BGB IC40 combo, at 0.05 µM): 93.2%
- inhibition ([3]; at 0.5 µM): -24.3% (inactive)
- inhibition ([3]; cisplatin combo, at 0.05 µM): 93.4%
- inhibition ([3]; cisplatin combo, at 0.5 µM): -27.8%
- inhibition ([3]; cisplatin combo, at 5 µM): -32.7%
- inhibition [3, 24]: -20.9%
- inhibition ([4]; at 0.5 µM): 21.5% (inactive)
- inhibition [4, 19]: -19%
- inhibition [4, 25]: 16.6%
- inhibition [4, 26]: 97%
- inhibition ([5]; at 0.5 µM): 15.3% (inactive)
- inhibition [5, 27]: 4.55%
- inhibition [5, 28]: 96.8%
- inhibition [5, 29]: 32.1%
- inhibition [5, 30]: 99.4%
- inhibition ([5]; single agent, at 5 µM): 98.4%
- inhibition ([6]; at 0.5 µM): -44.3% (inactive)
- inhibition [6, 31]: -68.4%
- inhibition [6, 32]: -43.7%
- inhibition ([7]; at 0.5 µM): 53.4% (inactive)
- inhibition [7, 33]: 36.6%
- inhibition [7, 34]: 95.8%
- inhibition ([8]; at 0.5 µM): 35% (inactive)
- inhibition [8, 35]: -9.28%
- inhibition [8, 36]: -8.14%
- inhibition ([9]; at 0.5 µM): 8.45% (inactive)
- inhibition [9, 25]: 32.9%
- inhibition [9, 26]: 102%
- inhibition ([10]; at 0.5 µM): 7.8% (inactive)
- inhibition [10, 37]: -12.2%
- inhibition [10, 38]: 42.5%
- inhibition [10, 39]: -3.09%
- inhibition [10, 40]: 53.9%
- inhibition [11, 41]: 92.6%
- inhibition ([11]; at 0.5 µM): 33.7% (inactive)
- inhibition [11, 42]: 110%
- inhibition ([12]; at 0.5 µM): 38% (inactive)
- inhibition [12, 43]: 37.9%
- inhibition [12, 44]: 25.6%
- inhibition ([13]; at 0.5 µM): 35.6% (inactive)
- inhibition [13, 45]: 32.4%
- inhibition ([13]; cisplatin combination, at 5 µM): 98.6%
- inhibition [13, 46]: -14.5%
- inhibition ([13]; single agent, at 5 µM): 105%
- inhibition ([14]; at 0.5 µM): 21.6% (inactive)
- inhibition ([14]; cisplatin combo, at 5 µM): 92.9%
- inhibition [14, 47]: -1.76%
- inhibition [14, 25]: 22.3%
- inhibition ([14]; single agent, at 5 µM): 89.9%
- inhibition ([15]; at 0.5 µM): 75.7% (inactive)
- inhibition [15, 22]: 64.9%
- inhibition [15, 23]: 80.7%
- inhibition ([15]; single agent, at 0.05 µM): 5.92%
- inhibition ([15]; single agent, at 5 µM): 72.3%

SMILES: CN(C)C(=S)NN=C(c1ccccn1)c1ccccn1
- inhibition [1, 16]: 9.49% (inactive)
- inhibition [1, 17]: 65.9%
- inhibition [1, 18]: 60.3%
- inhibition [1, 19]: 73.6%
- inhibition [1, 20]: 14.7%
- inhibition [1, 21]: 65.2%
- inhibition ([2]; BGB combo, at 5 µM): 93.5%
- inhibition ([2]; at 0.5 µM): 96.3% (active)
- inhibition ([2]; cisplatin combo, at 5 µM): 96.8%
- inhibition [2, 22]: 96.5%
- inhibition [2, 23]: 96.3%
- inhibition ([2]; single agent, at 5 µM): 95.4%
- inhibition ([3]; BGB IC20 combo, at 0.005 µM): 49.9%
- inhibition ([3]; BGB IC40 combo, at 0.005 µM): 48.2%
- inhibition ([3]; BGB IC40 combo, at 0.05 µM): 88.6%
- inhibition ([3]; at 0.5 µM): -3.29% (inactive)
- inhibition ([3]; cisplatin combo, at 0.05 µM): 88.1%
- inhibition ([3]; cisplatin combo, at 0.5 µM): -11.8%
- inhibition ([3]; cisplatin combo, at 5 µM): 27.2%
- inhibition [3, 24]: 32%
- inhibition ([4]; at 0.5 µM): 82.5% (active)
- inhibition [4, 19]: 62.2%
- inhibition [4, 25]: 96.8%
- inhibition [4, 26]: 91.5%
- inhibition ([5]; at 0.5 µM): 89.9% (active)
- inhibition [5, 27]: 85.2%
- inhibition [5, 28]: 92.5%
- inhibition [5, 29]: 91%
- inhibition [5, 30]: 88.7%
- inhibition ([5]; single agent, at 5 µM): 90.5%
- inhibition ([6]; at 0.5 µM): 98% (active)
- inhibition [6, 31]: 97.8%
- inhibition [6, 32]: 98.6%
- inhibition ([7]; at 0.5 µM): 86.8% (active)
- inhibition [7, 33]: 70.3%
- inhibition [7, 34]: 93.8%
- inhibition ([8]; at 0.5 µM): 88% (active)
- inhibition [8, 35]: 90.6%
- inhibition [8, 36]: 92.1%
- inhibition ([9]; at 0.5 µM): 61.3% (inactive)
- inhibition [9, 25]: 70.1%
- inhibition [9, 26]: 64.5%
- inhibition ([10]; at 0.5 µM): 81.2% (active)
- inhibition [10, 37]: 73.4%
- inhibition [10, 38]: 86%
- inhibition [10, 39]: 85.1%
- inhibition [10, 40]: 93.7%
- inhibition [11, 41]: 121%
- inhibition ([11]; at 0.5 µM): 87% (active)
- inhibition [11, 42]: 127%
- inhibition ([12]; at 0.5 µM): 77.8% (inactive)
- inhibition [12, 43]: 77.7%
- inhibition [12, 44]: 72.8%
- inhibition ([13]; at 0.5 µM): 72.7% (inactive)
- inhibition [13, 45]: 77.7%
- inhibition ([13]; cisplatin combination, at 5 µM): 74%
- inhibition [13, 46]: 80.3%
- inhibition ([13]; single agent, at 5 µM): 83.9%
- inhibition ([14]; at 0.5 µM): 82.2% (active)
- inhibition ([14]; cisplatin combo, at 5 µM): 90.5%
- inhibition [14, 47]: 80.1%
- inhibition [14, 25]: 86%
- inhibition ([14]; single agent, at 5 µM): 94.3%
- inhibition ([15]; at 0.5 µM): 96.9% (active)
- inhibition [15, 22]: 97.1%
- inhibition [15, 23]: 96.8%
- inhibition ([15]; single agent, at 0.05 µM): 88.4%
- inhibition ([15]; single agent, at 5 µM): 89.2%
